The record followed here is PubChem BioAssay AID1006 (Sanford-Burnham Center for Chemical Genomics, 2008).

The term inhibition denotes the relative decrease from the control value, in per cent.

Values joined by “and” are separate entries in the source; they are usually repeats but may differ in a detail not shown here. Identical values can stand only once. Hit rate of the full screen: of about 200,000 compounds, about 3,000 (1.5%) were called active.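 The calls were made as follows: active = inhibition above about 50% when tested at 10 µM (limit read from the data); inactive = the rest.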 For the sample, actives were picked, then their nearest neighbours and some compounds at random.

Sequence of Luciferin 4-monooxygenase (Photinus pyralis) (P08659 whole entry, looked up): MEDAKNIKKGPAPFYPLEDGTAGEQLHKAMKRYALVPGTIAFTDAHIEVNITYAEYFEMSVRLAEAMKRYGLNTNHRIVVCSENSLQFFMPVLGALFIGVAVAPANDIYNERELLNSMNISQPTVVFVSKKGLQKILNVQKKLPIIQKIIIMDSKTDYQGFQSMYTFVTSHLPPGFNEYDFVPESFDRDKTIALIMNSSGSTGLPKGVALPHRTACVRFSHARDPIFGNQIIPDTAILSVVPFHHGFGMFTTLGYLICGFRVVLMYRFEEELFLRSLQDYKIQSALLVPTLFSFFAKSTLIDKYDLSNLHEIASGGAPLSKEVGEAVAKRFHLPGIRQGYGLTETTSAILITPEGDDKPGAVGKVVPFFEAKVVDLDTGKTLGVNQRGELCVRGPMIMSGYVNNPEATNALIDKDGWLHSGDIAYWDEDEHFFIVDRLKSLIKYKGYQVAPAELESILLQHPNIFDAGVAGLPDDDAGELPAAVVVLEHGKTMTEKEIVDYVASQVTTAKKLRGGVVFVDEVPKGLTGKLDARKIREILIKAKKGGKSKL

This experiment has as its target Luciferin 4-monooxygenase (Photinus pyralis) (UniProt P08659). Briefly: firefly luciferase enzyme inhibitors, primary screen, artefact control for luciferase-based inhibitor screens, biochemical, luminescence, ATPLite (AID 1006). The settings on record: 10 min, at 10 µM, active compounds read high. On the technique in general: In ATP-based viability assays light output follows the ATP content of the culture.
As to `Cc1cccc2c(=O)n3c(nc12)CCCCC3`, the inhibition is -5.2% (inactive).
For the compound `O=C1CC(c2ccccc2)=NN1c1ccc([N+](=O)[O-])cc1`, the inhibition is -2.5% (inactive).
With `Cc1ccc2nc(-c3cccc(Br)c3)cc(C(=O)Nn3cnnc3)c2c1` the figure was 78.1% (active).
With `CC1CC(C)CN(S(=O)(=O)c2ccc(C(=O)NN3CCOCC3)cc2)C1` (stereo not drawn) the figure was 0.2% (inactive).
With `Cc1ccc(NC(=O)C(=O)NCc2ccc(/C=N/NC(=O)c3c(C)nc4cc(C)ccn34)o2)cc1` the figure was 70.8% (active); with `CCOc1ccc(/C=C(/NC(=O)c2ccccc2)C(=O)NCCC(=O)O)cc1`, -10.4% (inactive); with `NS(=O)(=O)c1ccc(N2C(=O)C3C4CC(C(Br)C4Br)C3C2=O)cc1` (stereo not drawn), -4.1% (inactive).
On to `c1ccc(-c2noc(-c3cccs3)n2)nc1`, for which the inhibition was 71.2% (active).
For `COc1ccc(NC(=S)N2CCCC(CO)C2)c(OC)c1` (stereo not drawn), the inhibition was -2.4% (inactive).
With `COc1ccc(/C=N/Nc2nc3ccccc3o2)cc1OC` the figure was 11.5% (inactive).
For `CC(C)CNC(=O)C(=O)Nc1ccc(N(C)C)cc1`, the inhibition is 5.5% (inactive).
With `NC(=O)C1CCN(C(=O)COc2cccc3cccnc23)CC1` the figure was -10% (inactive); with `CCC(C)(NC(=O)c1ccccn1)C(=O)NC1CCCCC1` (stereo not drawn), -4.6% (inactive).
Then `CCn1c(/C=C/c2ccc([N+](=O)[O-])o2)nc2ccccc2c1=O`, with -6.1% (inactive); and `CCn1c(/C=N/NC(=O)c2ccc(OC)cc2)nc2ccccc21`, with 8.7% (inactive).
With `CCCn1c(=O)c(-c2ccccc2)c(O)c2ccccc21` the figure was 0.1% (inactive); with `CCO[C@H]1OC(C(=O)O)=C[C@@H](C2CCCCC2)[C@@H]1CCCO`, -12% (inactive).
Regarding `Cc1ccc(-c2csc(SCC(=O)Nc3cc(C)on3)n2)cc1`, the inhibition is -4.8% (inactive).
With `COc1ccc(C2=NN(c3nc4ccccc4s3)C(=O)C2)cc1` the figure was 59.7% (active); with `OCCNCCOc1ccc(Cl)c(Cl)c1`, 0.7% (inactive); with `N/C(=N\OC(=O)/C=C/c1ccccc1)c1ccc(Br)cc1`, -0.5% (inactive).
Regarding `COc1ccccc1/C=C/C1=NC(=C\N(C)C)/C(=O)O1`, the inhibition was 0.6% (inactive).
Then `CCOC(=O)c1nn(-c2ccccc2F)c2nc(Nc3ccccc3)cc(=O)n12`, with -2.4% (inactive).
Then `COc1cccc(/C=N\NC(=O)C2=NNC(=O)C2C)c1O` (stereo not drawn), with 83.5% (active).
Then `CC(=O)Nc1ccccc1NC(=O)c1cc(C)cc(C)c1`, with -8.5% (inactive).
Turning to `CN1CCCC(OC(=O)COc2ccc(Br)cc2)C1` (stereo not drawn), the inhibition was -7.7% (inactive).
Turning to `COc1ccc(Cn2c(-c3ccc(Cl)cc3)c[n+]3ccccc23)cc1`, the inhibition was 7.2% (inactive).
With `Cc1cc(/C=C(/C#N)C(=O)Nc2ccc(Cl)cc2)c(C)n1-c1cccnc1` the figure was -3.9% (inactive); with `Fc1ccccc1Cc1ccc(Cl)nn1`, -5.5% (inactive); with `CCOc1ccc(N2C(=O)CN(c3cccc4ccccc34)C2=S)cc1`, -3.3% (inactive).
On to `CCS(=O)(=O)C1=NSC2=NC(=O)/C(=C\c3cc(C)n(-c4cccc(OC)c4)c3C)C(=N)N21`, for which the inhibition is 12.2% (inactive).
With `O=C(O)Cc1sc(-c2ccccc2)nc1-c1cccs1` the figure was 6.8% (inactive).
With `COCc1nnc(NC(=O)c2ccc3c(c2)OCO3)s1` the figure was 58.9% (active).
With `COc1ccccc1CNC(=O)c1ccc(SC)cc1OC` the figure was -4.7% (inactive); with `S=C(NCCc1ccccc1)N1CCCCC1`, 9.6% (inactive).
For `O=C(CC(=O)N/N=C\c1cccc(Cl)c1Cl)NCc1ccccc1`, the inhibition is -7.3% (inactive).
Then `O=Cc1ccc(OCc2cn3ccccc3n2)cc1`, with 50.3% (active).
With `Fc1cccc(Cc2noc(CN3CCN(c4cnccn4)CC3)n2)c1` the figure was -8.2% (inactive); with `C=CCn1c(P(C)(=O)O)nc2ccccc21`, -7.9% (inactive) and -5.5% (inactive).
Then `O=C(C1CCCN1S(=O)(=O)c1ccc(Br)cc1)N1CCOCC1` (stereo not drawn), with 0.6% (inactive); and `C=CCN(CC=C)C(=O)CN1C(=O)c2ccccc2C1=O`, with -5% (inactive).
For `COc1ccccc1N=Cc1c(O)c2ccccc2oc1=O`, the inhibition is 95.4% (active).
With `Cn1c(=O)n(Cc2ccco2)c(=N)c2c3c(sc21)CCCC3`, the inhibition is -0.5% (inactive).
Then `Cc1ccc(Oc2ccc3c(c2)C(=O)N(c2cccc4cccnc24)C3=O)cc1`, with -5.2% (inactive); and `c1cc(-c2nn[nH]n2)ccc1CN1CCCCC1`, with -3.9% (inactive); and `O=C(CN1CCC(O)(c2ccccc2)CC1)Nc1ccc2c(c1)OCCO2`, with -7.8% (inactive).
On to `Cn1c(=NC(=O)CSCC(=O)N2CCCCC2)sc2ccccc21`, for which the inhibition was -5% (inactive).
As to `Clc1cccc(N=C2NN=C(c3ccc4c(c3)OCCO4)CS2)c1`, the inhibition is 51.5% (active).
In the case of `COc1cc(CNC2CCCCC2)c(Br)cc1OC1CCCC1`, the inhibition is -3.7% (inactive).
For the compound `Cc1ccc(NC(=O)c2cccs2)cc1S(=O)(=O)N(C)C`, the inhibition is 15.2% (inactive).
With `COC(=O)C1=C(C)N(C)C(=O)NC1c1ccc([N+](=O)[O-])o1` (stereo not drawn) the figure was -8% (inactive); with `Cn1c(=NC(=O)c2cnccn2)sc2ccccc21`, 75.5% (active).
Regarding `CN1c2ccccc2-c2nc3ccccc3n2C1c1ccco1` (stereo not drawn), the inhibition is 1.3% (inactive).
Then `Cc1ccc(CCCOC(=O)C[N+]2(C)CCCCC2)cc1`, with -3.7% (inactive); and `CCCN(CC(=O)Nc1ccc(OC)c(OC)c1)CC(=O)Nc1ccc(F)c(F)c1F`, with 8.5% (inactive).
Then `CC(Oc1ccc(Br)cc1Br)C(=O)NC1CCCC1` (stereo not drawn), with -6.3% (inactive); and `CCN1C(=O)/C(=C2\SC(N3CCCCC3)=NC2=O)c2ccccc21`, with 50.9% (active).
With `CCOC(=O)N1CCN(CC(=O)Nc2ccc(F)cc2)CC1` the figure was -7.1% (inactive); with `O=c1cc(CSc2ccc(Cl)cc2)nc(N2CCOCC2)[nH]1`, -3.7% (inactive); with `COc1ccc(NC(=O)CSc2nnc(-c3ccccc3F)n2C2CC2)cc1S(N)(=O)=O`, 1.6% (inactive).
For `O=C(O)C1C2CC2CN1C(=O)c1ccc(Cl)cc1Cl` (stereo not drawn), the inhibition was -5% (inactive).
Take `Cc1ccc(C(=O)Nc2ccc(C)c(S(=O)(=O)N(C)C)c2)s1`: the inhibition was 71.1% (active).
Then `CC(C)(C)C1C/C(=C/c2ccco2)C(=O)/C(=C/c2ccco2)C1` (stereo not drawn), with -5.4% (inactive).
